Shown are actives, neighbours in structure and some others; about 2.3% of the full set was active somewhere.
CHT PAM: allosteric activators of human choline transporter CHT; Q9GZV3; CHT-expressing cells, membrane potential dye, choline EC20; stronger effect = higher value; LV-AA mutant CHT in HEK293 cells; B-score at 10 µM; actives 0.49% (n = 310,000); AID 488977;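 active = initial fluorescence not abnormally high and integrated response B-score, plate-corrected, over 3 SD above library mean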
ANO1 activ: activates or potentiates the mouse TMEM16A chloride channel; Q8BHY3; HEK293 TMEM16A/YFP-H148Q/I152L, iodide quench fluorescence; stronger effect = lower value; B-score at 10 µM; actives 0.3% (n = 340,000); AID 623877;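 active = fluorescence-ratio B-score plate-corrected deviation score at least 3 library SD below zero, with starting fluorescence score within 5 deviations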;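 also: channel opened by trigger with iodide after compound preincubation; score built on the fluorescence ratio of max minus min over baseline; more negative score means more quench and so TMEM16A activation or potentiation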
Target sequence (Q8BHY3 whole entry, looked up): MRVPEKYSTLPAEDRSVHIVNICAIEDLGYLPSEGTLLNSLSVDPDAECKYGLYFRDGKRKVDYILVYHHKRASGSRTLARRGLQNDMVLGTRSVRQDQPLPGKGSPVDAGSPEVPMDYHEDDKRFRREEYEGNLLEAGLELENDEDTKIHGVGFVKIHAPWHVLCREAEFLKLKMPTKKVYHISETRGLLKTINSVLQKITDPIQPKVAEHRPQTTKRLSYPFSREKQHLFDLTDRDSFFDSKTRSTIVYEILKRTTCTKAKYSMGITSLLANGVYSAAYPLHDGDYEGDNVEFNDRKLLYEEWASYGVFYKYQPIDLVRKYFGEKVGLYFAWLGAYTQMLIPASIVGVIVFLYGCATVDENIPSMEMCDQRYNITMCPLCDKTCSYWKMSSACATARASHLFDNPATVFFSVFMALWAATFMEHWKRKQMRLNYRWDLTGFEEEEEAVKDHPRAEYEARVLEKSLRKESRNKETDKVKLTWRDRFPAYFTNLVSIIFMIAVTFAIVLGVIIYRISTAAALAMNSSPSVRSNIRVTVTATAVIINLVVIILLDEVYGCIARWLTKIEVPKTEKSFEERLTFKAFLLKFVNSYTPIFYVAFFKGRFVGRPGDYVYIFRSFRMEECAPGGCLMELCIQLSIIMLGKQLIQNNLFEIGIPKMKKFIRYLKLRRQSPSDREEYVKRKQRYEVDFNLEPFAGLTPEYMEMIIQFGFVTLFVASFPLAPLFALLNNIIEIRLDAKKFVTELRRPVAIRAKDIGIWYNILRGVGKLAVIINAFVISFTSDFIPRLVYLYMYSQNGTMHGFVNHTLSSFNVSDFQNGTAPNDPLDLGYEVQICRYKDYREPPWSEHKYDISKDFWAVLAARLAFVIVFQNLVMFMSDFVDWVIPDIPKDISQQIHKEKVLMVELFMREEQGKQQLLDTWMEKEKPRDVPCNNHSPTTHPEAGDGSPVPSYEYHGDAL
TMEM16A inh: mouse TMEM16A channel inhibition, primary screen; AID 588511; Q8BHY3; normalized B-score (activity score, 25-100; higher = stronger inhibition) at 10 µM; actives 1.2% (n = 310,000); HEK293 TMEM16A/YFP iodide influx fluorescence, ionomycin;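 active = ratio plate-corrected score three or more library SD toward inhibition, starting fluorescence score within five deviations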;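 also: score derived from kinetic fluorescence span divided by baseline fluorescence per well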
CHT inh: inhibitors of human choline transporter CHT | Q9GZV3 | CHT-expressing cells, membrane potential dye, choline response; stronger effect = lower value | B-score at 10 µM | actives 0.86% (n = 310,000);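 active = B-score over 3 SD under the library average, and starting fluorescence ratio not unusually high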;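 also: choline stimulus applied at its EC90 after an EC20 pre-addition; B-score computed on integrated fluorescence ratio after choline addition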
CHT act confirm: human CHT activation, confirmatory screen. shares compounds with CHT PAM. AID 504833. actives 91% (n = 2,500). CHT-expressing cells, membrane potential dye fluorescence (FDSS); % of choline EC20–EC90 response window; HEK293 expressing CHT LV-AA mutant; choline added at its EC20. activation, % at 10 µM;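 active = primary screen active, with duplicate mean activation above negative control mean plus 3 SD, cut at about 11% in these data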
HEK293 MP dye: activity in parental HEK293 cells lacking CHT. AID 623908. ratio readout change at 10 µM, hits read low. shares compounds with CHT PAM. membrane potential dye fluorescence (FDSS); measured after EC20 choline addition. actives 62% (n = 2,500);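 active = duplicate-averaged ratio beyond 3 SD from buffer wells, up or down, though filed actives are nearly all decreases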
Hits are given with their value.

O=C(COC(=O)c1ccccc1Br)Nc1ccc2[nH]c(=O)[nH]c2c1 was read as CHT PAM inactive, ANO1 activ inactive, TMEM16A inh inactive and CHT inh inactive.
Oc1ccccc1-c1nc(NCc2ccccc2)c2ccccc2n1 was read as CHT PAM inactive, ANO1 activ inactive, TMEM16A inh inactive and CHT inh inactive.
CCOC(=O)c1c[nH]c2c(Cl)c(Cl)ccc2c1=O was read as CHT PAM inactive, ANO1 activ inactive, TMEM16A inh inactive, CHT inh inactive, CHT act confirm 38.9 and HEK293 MP dye -36.9.
CCCn1nnnc1NCc1ccccc1OCc1cccs1 was read as CHT PAM inactive, ANO1 activ inactive, TMEM16A inh inactive and CHT inh inactive.
`CCOC(=O)C1(CCCc2ccccc2)CCN(C(=O)CSC)CC1` gave CHT PAM inactive, ANO1 activ inactive, TMEM16A inh inactive and CHT inh inactive.
For O=C(NC1CCCCCCC1)c1cc(-c2ccccn2)nc2ccccc12 the results were CHT PAM 6.76, ANO1 activ inactive, TMEM16A inh inactive, CHT inh inactive, CHT act confirm 10.3 and HEK293 MP dye inactive.
`CCN1CCN(c2nc3c(C)cccn3c(=O)c2C=C(C#N)C#N)CC1` gave CHT PAM 7.28, ANO1 activ inactive, TMEM16A inh inactive, CHT inh inactive, CHT act confirm 50.0 and HEK293 MP dye -60.7.
Screening CC(C)[C@H](NS(=O)(=O)c1ccccc1F)C(=O)NC1CCCCC1 returned ANO1 activ inactive.
For Nc1c(C(=O)O)ccc2c1C(=O)c1ccccc1C2=O the results were CHT PAM inactive, ANO1 activ inactive, TMEM16A inh inactive and CHT inh inactive.
For c1ccc(CN2CCN(CCCNc3ccc4nnc(-c5ccccc5)n4n3)CC2)cc1 the results were CHT PAM 7.8, ANO1 activ inactive, TMEM16A inh inactive, CHT inh inactive, CHT act confirm 54 and HEK293 MP dye -48.
For CCOC(=O)Cn1c2c(c(=N)c3ccccc31)CCC2 the results were CHT PAM inactive, ANO1 activ inactive, TMEM16A inh inactive, CHT inh inactive, CHT act confirm 65.2 and HEK293 MP dye -51.
For COc1cc(OC)c(OC)cc1/C=N/NC(=O)c1ccc(=O)n(C)c1 the results were CHT PAM inactive, ANO1 activ inactive, TMEM16A inh inactive, CHT inh inactive, CHT act confirm 43.0 and HEK293 MP dye -28.9.
Screening N#Cc1c(N2CCN(c3ccc([N+](=O)[O-])cc3)CC2)[n+](=O)c2ccc(Cl)cc2n1[O-] returned ANO1 activ inactive.
For O=C(Nc1nc2cc3c(cc2s1)OCCO3)c1cccc(N2C(=O)CCC2=O)c1 the results were CHT PAM inactive, ANO1 activ inactive, TMEM16A inh inactive and CHT inh inactive.
`CCOC(=O)c1c[nH]c2c(Cl)ccc(Cl)c2c1=O` gave CHT PAM 7.16, ANO1 activ inactive, TMEM16A inh inactive, CHT inh inactive, CHT act confirm 69.2 and HEK293 MP dye -64.1.
`COc1cc(C(=O)N/N=C/c2ccsc2C)cc(OC)c1OC` gave CHT PAM inactive, ANO1 activ inactive, TMEM16A inh inactive, CHT inh inactive, CHT act confirm 19 and HEK293 MP dye inactive.
`Clc1ccc(-c2c[n+](Cc3cccc(Cl)c3)c3n2CCC3)cc1` gave CHT PAM 8.1, ANO1 activ inactive, TMEM16A inh inactive, CHT inh inactive, CHT act confirm 69 and HEK293 MP dye -54.
Screening COc1ccc(Cc2nc(C(=O)NCc3ccccc3OC)cs2)cc1 returned CHT PAM inactive, ANO1 activ inactive, TMEM16A inh inactive and CHT inh inactive.
Cc1ccc(Nc2nc(C(=O)N3CCC(C(=O)N4CCN(C)CC4)CC3)cs2)cc1 was read as CHT PAM inactive, ANO1 activ inactive, TMEM16A inh inactive and CHT inh inactive.
Screening COc1ccc(C(CC(=O)N2CCOCC2)c2c(OC)cc(OC)c3c(-c4ccccc4)cc(=O)oc23)cc1 (stereo not given) returned CHT PAM inactive, ANO1 activ inactive, TMEM16A inh inactive and CHT inh inactive.
For COc1cc(C(=O)NNC(=S)NC(=O)c2ccc(Cl)cc2)cc(OC)c1OC the results were CHT PAM inactive, ANO1 activ inactive, TMEM16A inh inactive and CHT inh inactive.
`COc1ccc([C@H]2CC(=O)C=C(c3ccc(C)c([N+](=O)[O-])c3)C2)cc1` gave ANO1 activ inactive.
CC(OC(=O)CCc1ccccc1)C(=O)Nc1ncc(Cl)cc1Cl (stereo not given) was read as CHT PAM inactive, ANO1 activ inactive, TMEM16A inh inactive and CHT inh inactive.
NC(=O)c1ccccc1NC(=S)NC(=O)CCc1ccccc1 was read as CHT PAM inactive, ANO1 activ inactive, TMEM16A inh inactive, CHT inh inactive, CHT act confirm inactive and HEK293 MP dye inactive.
O=C(CC(=O)c1ccccc1O)c1cccc(F)c1 was read as CHT PAM inactive, ANO1 activ inactive, TMEM16A inh inactive and CHT inh inactive.
For CC1CCC(C(C)C)C(OC(=O)C[n+]2cc(-c3ccc(Cl)cc3)n3c2CCCCC3)C1 (stereo not given) the results were CHT PAM 13, ANO1 activ inactive, TMEM16A inh inactive, CHT inh inactive, CHT act confirm 64 and HEK293 MP dye inactive.
O=C(COC(=O)c1ccccc1)NCc1ccco1 was read as CHT PAM inactive, ANO1 activ inactive, TMEM16A inh inactive and CHT inh inactive.
Screening CCc1cccc(OCCn2nc(C(=O)O)c3ccccc3c2=O)c1 returned CHT PAM inactive, ANO1 activ inactive, TMEM16A inh inactive, CHT inh inactive, CHT act confirm 30.3 and HEK293 MP dye inactive.
COc1ccc(C(CCNCc2ccc(OC(C)C)cc2)c2ccccc2OC)cc1 (stereo not given) was read as CHT PAM 6.7, ANO1 activ inactive, TMEM16A inh 25, CHT inh inactive, CHT act confirm 14 and HEK293 MP dye inactive.
Cc1cc(NCCCN2CCOCC2)n2ncc(-c3ccccc3)c2n1 was read as CHT PAM inactive, ANO1 activ inactive, TMEM16A inh inactive and CHT inh inactive.
Screening CCOc1ccc(N/C(SCc2cccc([N+](=O)[O-])c2)=C(/C#N)C(N)=O)cc1 returned CHT PAM inactive, ANO1 activ inactive, TMEM16A inh inactive and CHT inh inactive.
For Cc1ccc(CNC(=O)C(=O)NCCC2CCCCN2S(=O)(=O)c2ccccc2)cc1 (stereo not given) the results were CHT PAM 8.5, ANO1 activ inactive, TMEM16A inh inactive, CHT inh inactive, CHT act confirm inactive and HEK293 MP dye inactive.

Compound activity deposited in PubChem by Johns Hopkins Ion Channel Center.
